The values that follow come from the supplement of paper PMC13380429.

The subject of this assay is Vero E6 infected with SARS-CoV-2. The experiment in a line: morphology score (similarity to uninfected cells); higher = more like uninfected cells. Conditions: 24 h.
With `CN[C@@H](C)C(=O)N[C@H](C(=O)N1CCC[C@H]1C(=O)Nc1sc(-c2ncco2)nc1-c1ccccc1)C1CCCCC1` (10 µM), the morphology score is 0.185.

As to `CCCCc1nn(-c2ccccc2C(F)(F)F)c(=O)n1Cc1ccc(-c2ccccc2S(=O)(=O)NC(=O)c2sccc2C)cc1` (10 µM), the morphology score is 0.0872.

As to `N[C@@H](C(=O)O)c1ccc(C(=O)O)c(C(=O)O)c1` (racemic) (10 µM), the morphology score stood at 0.105.

The compound `O=S(=O)(N[C@H]1CC[C@@](c2cc(F)ccc2F)(S(=O)(=O)c2ccc(Cl)cc2)CC1)C(F)(F)F` (10 µM) came in with a morphology score of 0.0636.

`Cc1[nH]c(/C=C2\C(=O)Nc3ccc(F)cc32)c(C)c1C(=O)NCCN1CCCC1` [toceranib] (0.833333 µM): the morphology score was -0.0721.

In the case of `COc1cc(C)c(/C=C/C(C)=C/C=C/C(C)=C/C(=O)O)c(C)c1C` [acitretin] (10 µM), the morphology score was -0.0971.

The compound `CCCCOC(=O)c1ccc(N)cc1` [butamben] (10 µM) had a morphology score of 0.102.

`Cc1[nH]c2ccc(O)cc2c1CCN` [2-methyl-5-hydroxytryptamine] (10 µM): the morphology score was 0.00237.

`COCCN1CCN(Cc2ccc(-c3n[nH]c4c3C(=O)c3c(NC(=O)NN5CCOCC5)cccc3-4)cc2)CC1` (10 µM) showed a morphology score of -0.35.

`NS(=O)(=O)c1ccc2c(c1)C1C=CCC1C(c1ccc(Br)cc1)N2` (stereo not given) (10 µM) had a morphology score of -0.0557.

The compound `CC1(C)O[C@@H]2C[C@H]3[C@@H]4C[C@H](F)C5=CC(=O)C=C[C@]5(C)[C@H]4[C@@H](O)C[C@]3(C)[C@]2(C(=O)CO)O1` [flunisolide] (10 µM) had a morphology score of 0.103.

Take `COCCOCCOc1ccc(C2=N[C@@](C)(C(=O)O)CS2)c(O)c1` (10 µM): the morphology score amounted to 0.128.

As to `CC(=O)c1ccc2c(c1)N(CCCN(C)C)c1ccccc1S2` [acepromazine] (10 µM), the morphology score was 0.192.

In the case of `CO[C@@]1(NC(=O)C(C(=O)O)c2ccc(O)cc2)C(=O)N2C(C(=O)O)=C(CSc3nnnn3C)CO[C@@H]21` (stereo not given in full) [moxalactam] (10 µM), the morphology score was -0.0497.

Consider `CO[C@H]1C[C@@H]2CC[C@@H](C)[C@@](O)(O2)C(=O)C(=O)N2CCCC[C@H]2C(=O)O[C@H]([C@H](C)C[C@@H]2CC[C@@H](O)[C@H](OC)C2)CC(=O)[C@H](C)/C=C(\C)[C@@H](O)[C@@H](OC)C(=O)[C@H](C)C[C@H](C)/C=C/C=C/C=C/1C` [sirolimus] (10 µM), for which the morphology score is -0.126.

`CC(=O)Oc1cc2c(s1)CCN(C(C(=O)C1CC1)c1ccccc1F)C2` (stereo not given) [prasugrel] (10 µM) yielded a morphology score of 0.0783.

`CC1(C)S[C@@H]2[C@H](NC(=O)[C@H](NC(=O)N3CCNC3=O)c3ccccc3)C(=O)N2[C@H]1C(=O)O` [azlocillin] (10 µM): the morphology score is -0.0252.

`CCN1CCC(n2cc(CNc3cc(Cl)c4ncc(C#N)c(Nc5ccc(F)c(Cl)c5)c4c3)nn2)CC1` [cot-inhibitor-2] (10 µM) had a morphology score of 0.683.

As for `CCOc1cc(OCC)c(C(=O)CCC(=O)O)cc1OCC` [trepibutone] (10 µM), the morphology score is -0.0558.

For `Cc1cn2nc([C@@H]3CCCCN3C(=O)c3cc(Cl)ccc3NS(C)(=O)=O)cc2nc1N1CC[C@H](N)C1` [presatovir] (10 µM), the morphology score amounted to 0.215.

`NC(=O)NC1NC(=O)NC1=O` (stereo not given) [allantoin] (10 µM): the morphology score is -0.0426.

As for `COC(=O)N1CC[C@@H]2[C@H]1CCC[C@@]2(O)C#Cc1cccc(C)c1` [mavoglurant] (10 µM), the morphology score was -0.125.

In turn, `CN(C)CCOC(c1ccccc1)c1ccccc1` [diphenhydramine] (10 µM) registered a morphology score of 0.203.

`NC(Cc1ccc(I)cc1)C(=O)O` (stereo in doubt) [4-iodo-L-phenylalanine] (10 µM): the morphology score was found to be 0.202.

The compound `C[C@@]12CC[C@@H]3[C@@](CC[C@H]4[C@@]3(C)CCC[C@@]4(C)C(=O)O)(CC1=O)C2` [isosteviol] (10 µM) returned a morphology score of 0.144.

With `O=[N+]([O-])c1cnc(Sc2nnc(O)n2-c2ccc3c(c2)OCCO3)s1` (0.833333 µM), the morphology score stood at 0.392.

Regarding `C[C@@H]1CN(Cc2ccc(F)cc2)CCN1C(=O)COc1ccc(Cl)cc1NC(N)=O` (10 µM), the morphology score was -0.0461.

As to `C[C@]12CCC(=O)C(O)=C1CC[C@@H]1[C@@H]2CC[C@]2(C)C(=O)CC[C@@H]12` [formestane] (10 µM), the morphology score is -0.134.

For `O=[N+]([O-])c1cncn1CCN1CCOCC1` [nimorazole] (10 µM), the morphology score was determined as 0.0962.

As to `Cn1c(=O)c2c(ncn2CC2OCCO2)n(C)c1=O` [doxofylline] (10 µM), the morphology score is -0.118.

For `COc1ccc(C(=O)Nc2sc3c(c2C(N)=O)CCCC3)cc1OC` (10 µM), the morphology score is -0.0466.

As for `O=C1C(O)=C(O)C(=O)C(O)=C1O` [tetroquinone] (10 µM), the morphology score worked out at 0.0422.

`Cn1cnnc1Sc1c([N+](=O)[O-])ncn1C` (10 µM): the morphology score came out at 0.299.

`C=C(C)[C@@H]1CC[C@]2(CO)CC[C@]3(C)[C@H](CC[C@@H]4[C@@]5(C)CC[C@H](O)C(C)(C)[C@@H]5CC[C@]43C)[C@@H]12` (10 µM): the morphology score is 0.000891.

In turn, `CO[C@H]1C[C@H](O[C@H]2[C@H](C)O[C@@H](O[C@@H]3/C(C)=C/C[C@@H]4C[C@@H](C[C@]5(C=C[C@H](C)[C@@H](C6CCCCC6)O5)O4)OC(=O)[C@@H]4C=C(C)[C@@H](O)[C@H]5OC/C(=C\C=C\[C@@H]3C)[C@]54O)C[C@@H]2OC)O[C@@H](C)[C@@H]1O` [doramectin] (0.833333 µM) had a morphology score of 0.0705.

Turning to `O=c1[nH]c2ccccc2n1CCCN1CCC(n2c(=O)[nH]c3cc(Cl)ccc32)CC1` [domperidone] (10 µM), the morphology score was 0.00154.

On to `O=c1ccc2cc3ccoc3cc2o1` [psoralen] (10 µM), for which the morphology score was -0.0337.

The compound `CCC[C@H](N[C@@H](C)C(=O)N1[C@H](C(=O)O)C[C@@H]2CCCC[C@@H]21)C(=O)O` [perindoprilat] (10 µM) yielded a morphology score of 0.276.

In turn, `Cl/C=C\C[N+]12CN3CN(CN(C3)C1)C2` [1-((Z)-3-chloroallyl)-1,3,5,7-tetraazaadamantan-1-ium] (10 µM) registered a morphology score of 0.0348.

Compound `OCC(O)CN1CCN(c2ccccc2)CC1` (stereo not given) [dropropizine] (10 µM) displayed a morphology score of 0.106.
